Test results reported in PubChem BioAssay (NCI).
The panel holds about 83,000 compounds, 20% with a hit somewhere; the sample as a whole holds those more often.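 How to read the values: 0–100, growth inhibition (40 = 60% inhibited); 0, no net growth; -100 to 0, cell death (-40 = 40% of starting cells died; -100 = all dead).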 Values without a mark were called inactive. Calls of active or inactive are those of the source. How the source made its calls: active means growth percent below 10; inactive means the rest.

Each compound was assayed on HL-60(TB) leukemia (assay: NCI-60 one-dose screen, 48 h (100 = growth as untreated, 0 = no growth, -100 = all killed)). Conditions: 10 µM unless noted.

Compound | growth
CC1(C)OC2OC3C(CN)OC(c4ccccc4)OC3C2O1 (stereo not given) | 49.3%
COc1ccc(CCN2C(=O)CCSC2=S)cc1 | 72.3%
Cc1cc2nc(-c3c(N)ncc(C#N)c3-c3ccc(Cl)cc3)[nH]c2cc1C | 89.5%
N#Cc1c(-c2ccc(C(F)(F)F)cc2)c(F)c(NCCC2CCC(O)C2)n2c1nc1ccccc12 (stereo not given) | 25.1%
O=C(/C=C/c1ccccc1)c1c[nH]c2ccccc2c1=O | -12.9% (active)
COc1ccc(C(Cc2ccccc2)NCCN2CCOCC2)cc1 (stereo not given) | 93.8%
COc1cc2nc(N3CCCC3)nc(NCc3ccccc3)c2cc1OC | -47.8% (active)
CCOC(=O)c1c(C)nc2c(c1N)CC(=O)N2CCc1ccccc1 | -3.38% (active)
NC(=O)[C@@H]1Cc2ccccc2CN1C(=O)c1ccc2c(c1)Cc1ccccc1-2 | 72.2%
CCC(C)(C)C(=O)O[C@H]1C[C@@H](C)C=C2C=C[C@H](C)[C@H](CC[C@@H]3C[C@@H](O)CC(=O)O3)[C@H]21 | 77.1%
CC(=O)C(/C=N/C(N)=O)=C(/C)O | 104%
CC(C)=CC(=O)OCC(=O)O[C@@H]1C[C@]2(C(C)C)O[C@@]1(C)[C@@H]1CC[C@@H](C)[C@H]1[C@@H]2OC(=O)/C=C/c1ccccc1 | 85%
Cn1cc(-c2nc(-c3c[nH]c4ccncc34)cs2)c2cc(Br)ccc21 | -61.4% (active)
O=[N+]([O-])c1ccc(C(Br)c2ccc([N+](=O)[O-])cc2)cc1 | 57.6%
Cc1ccc2c(n1)C[C@H](C(C)(C)O)CC[C@H]2C | 103%
CCNS(=O)(=O)c1ccc(C)cc1 | 72%
NC(=NCCCOc1ccc(F)cc1)Nc1ccc(Cl)cc1 | 72%
NC(=O)Nc1cc(-c2cccc(F)c2)sc1C(=O)N[C@H]1CCCNC1 | -29.9% (active)
COC(=O)[C@H](Cc1cn(C)cn1)NC(=O)[C@@H](NC(=O)Nc1cc(C(F)(F)F)cc(C(F)(F)F)c1)C(C)(C)C | -56.2% [100 µM] (active)
COc1cccc(-c2cn3c(ccc4ccccc43)n2)c1 | 6.28% (active)

Compound | growth
N=C(N)c1nn(C2OC(CO)C(O)C2O)c2nc[nH]c(=O)c12 (stereo not given) | -25.2% (active)
CC(=O)[C@@H]1CC[C@]2(COS(=O)(=O)c3ccc(C)cc3)CC[C@]3(C)[C@H](CC[C@@H]4[C@@]5(C)CCCNC(C)(C)[C@@H]5CC[C@]43C)[C@@H]12 | 28.1%
COC1OC(CO)C(OC)C(O)C1O (stereo not given) | 103%
Nc1nnc2cc(Cl)ccc2n1 | 145%
CC(C)(C)c1ccc(O)c(Br)c1 | 156%
CC(=O)Oc1c(Cl)cccc1-c1ccccc1 | 99.6%
Cc1ccc(/C=C2/C(=O)N(C)c3ccc(S(=O)(=O)Nc4ccc(C(C)(C)C)cc4)cc32)s1 | 97%
Fc1cc2c(cc1Cl)N(c1ncnc3ccc(-c4cnc5cnccn45)cc13)CC2 | -7.92% (active)
COc1cc(C2CC(c3ccc(SC)cc3)=NN2C(C)=O)cc(OC)c1OC (stereo not given) | 17.6%
COc1ccc2c(c1)c(-c1nonc1-c1c[nH]c3ccc(Br)cc13)cn2C | 53.2%
CN1C(=O)C2(NN=C(c3cccc4ccccc34)S2)c2ccccc21 (stereo not given) | 34.7%
CC1(C)OC2=C(CC1Br)C(=O)C(=O)c1ccccc12 (stereo not given) | -8.14% (active)
Cc1nc2c(=O)nc3s/c(=C\c4ccco4)c(=O)n3c2nc1C | 98%
Cc1ccc2nc(NC(=O)CSc3nc(-c4ccccc4)c(C#N)c(=O)n3Cc3ccccc3)sc2c1 | 100%
COc1ccc(-c2nn(-c3cccc(NC(=O)c4ccc5c(c4)OCCO5)c3)cc2-c2ccncc2)cc1Cl | -2.93% (active)
O=[N+]([O-])c1cc2ncccc2c2ncccc12 | 88.1%
Nc1nc(Nc2cccnc2)sc1C(=O)c1ccccc1F | -35.6% (active)
Oc1ccc(C#CCOc2ccccc2)cc1CNCCN(Cc1ccccn1)Cc1ccccn1 | -13.6% (active)
COc1cc(CSc2nc3ccc(Cl)cc3c(=O)n2-c2ccccc2)cc(OC)c1OC | 90.8%
CC1(C)CC[C@]23CC[C@]4(C)[C@H](CC[C@@H]5[C@@]6(C)C/C(=C/c7ccncc7)C(=O)C(C)(C)[C@@H]6CC[C@]54C)[C@H]2[C@H]1OC3 | 61%
